# Assay results taken from paper PMC7862700, “An all-to-all approach to the identification of sequence-specific readers for epigenetic DNA modifications on cytosine”.
# Tests used:
# Assay in all cases: DAPPL (digital affinity profiling via proximity ligation, sequencing); 10 mM Tris-HCl pH 7.5, 50 mM NaCl, 1 mM DTT, 4% glycerol, room temperature, 30 min; GST-TFs on glutathione beads, 16-mer random dsDNA library, 0.1% formaldehyde crosslink after washing; high values mean tight binding
# Conditions in all cases: protein: recombinant; tags: N-terminal GST; dsDNA, one strand shown
# FLI1 = molecular target: T1, FLI1 (Homo sapiens, UniProt Q01543 1-452)
# T1 sequence: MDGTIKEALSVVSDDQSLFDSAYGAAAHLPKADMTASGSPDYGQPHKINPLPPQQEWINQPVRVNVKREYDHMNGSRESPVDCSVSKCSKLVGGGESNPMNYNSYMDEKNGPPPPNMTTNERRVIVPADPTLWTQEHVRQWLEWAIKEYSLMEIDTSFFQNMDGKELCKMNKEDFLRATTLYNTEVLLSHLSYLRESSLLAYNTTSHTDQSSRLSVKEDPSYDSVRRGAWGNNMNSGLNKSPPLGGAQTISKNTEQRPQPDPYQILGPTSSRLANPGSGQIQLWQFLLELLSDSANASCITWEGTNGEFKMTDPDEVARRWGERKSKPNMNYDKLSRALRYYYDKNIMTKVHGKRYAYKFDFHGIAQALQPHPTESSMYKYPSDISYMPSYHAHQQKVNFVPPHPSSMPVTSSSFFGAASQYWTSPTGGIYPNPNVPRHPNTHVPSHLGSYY
# Procedure, shortened: (§1)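 Human transcription factors fused to GST were expressed in yeast, captured on glutathione beads, given DNA barcodes and pooled with a GST-only negative control. Pools were incubated with 200 nmole of a 16-mer random double-stranded DNA library in Tris/NaCl/DTT/glycerol buffer at room temperature for 30 min. They were then washed, crosslinked with 0.1% formaldehyde, proximity-ligated (BsaI/T4 ligase, 1 h, 37 °C), PCR-amplified and sequenced on an Illumina NextSeq500. Binding signal is each 6-mer's read frequency for a factor divided by its frequency for the GST control.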
# ELK1 = molecular target: T2, ELK1 (Homo sapiens, UniProt P19419 1-428)
# T2 sequence: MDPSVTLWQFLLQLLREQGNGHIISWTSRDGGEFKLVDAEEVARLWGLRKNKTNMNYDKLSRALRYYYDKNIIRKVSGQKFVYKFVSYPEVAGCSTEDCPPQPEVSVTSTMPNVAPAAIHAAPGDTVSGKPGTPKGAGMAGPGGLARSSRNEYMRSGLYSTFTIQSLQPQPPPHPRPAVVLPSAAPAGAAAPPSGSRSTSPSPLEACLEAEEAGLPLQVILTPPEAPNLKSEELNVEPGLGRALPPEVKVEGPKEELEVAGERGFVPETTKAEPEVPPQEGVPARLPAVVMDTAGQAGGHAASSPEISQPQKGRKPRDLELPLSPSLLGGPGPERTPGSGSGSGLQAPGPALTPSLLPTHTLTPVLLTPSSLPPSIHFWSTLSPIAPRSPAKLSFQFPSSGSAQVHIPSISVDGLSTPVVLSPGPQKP
# Procedure, shortened: as §1
# GABPA = molecular target: T3, GABPA (Homo sapiens, UniProt Q06546 1-454)
# T3 sequence: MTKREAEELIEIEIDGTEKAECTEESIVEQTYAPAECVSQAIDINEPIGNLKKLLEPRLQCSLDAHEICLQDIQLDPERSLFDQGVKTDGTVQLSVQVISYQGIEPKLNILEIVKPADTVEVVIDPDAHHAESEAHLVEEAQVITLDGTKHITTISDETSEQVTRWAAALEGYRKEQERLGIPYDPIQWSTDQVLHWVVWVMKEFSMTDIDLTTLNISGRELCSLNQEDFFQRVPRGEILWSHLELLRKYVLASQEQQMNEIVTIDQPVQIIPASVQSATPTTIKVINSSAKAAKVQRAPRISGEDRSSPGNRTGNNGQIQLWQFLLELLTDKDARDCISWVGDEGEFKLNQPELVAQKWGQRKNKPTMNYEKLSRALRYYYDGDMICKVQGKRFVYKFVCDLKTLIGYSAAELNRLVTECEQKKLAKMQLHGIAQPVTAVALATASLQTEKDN
# Procedure, shortened: as §1
# ERG = molecular target: T4, ERG (Homo sapiens, UniProt P11308 1-479)
# T4 sequence: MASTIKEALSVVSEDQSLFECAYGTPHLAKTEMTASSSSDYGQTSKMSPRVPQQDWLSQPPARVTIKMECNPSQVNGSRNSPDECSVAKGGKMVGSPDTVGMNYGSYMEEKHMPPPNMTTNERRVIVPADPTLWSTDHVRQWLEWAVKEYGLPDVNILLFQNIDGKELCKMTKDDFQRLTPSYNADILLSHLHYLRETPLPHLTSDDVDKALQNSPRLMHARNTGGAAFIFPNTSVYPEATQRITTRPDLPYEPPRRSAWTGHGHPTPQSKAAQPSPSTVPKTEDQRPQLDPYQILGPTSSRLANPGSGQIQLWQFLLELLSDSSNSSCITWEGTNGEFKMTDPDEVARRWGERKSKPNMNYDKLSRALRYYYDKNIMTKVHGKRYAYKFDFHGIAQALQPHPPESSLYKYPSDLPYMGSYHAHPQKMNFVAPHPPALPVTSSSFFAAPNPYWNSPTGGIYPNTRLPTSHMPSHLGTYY
# Procedure, shortened: as §1
# ELF1 = ELF1 (Homo sapiens, UniProt P32519 1-619)
# ELF1, sequence (P32519 whole entry): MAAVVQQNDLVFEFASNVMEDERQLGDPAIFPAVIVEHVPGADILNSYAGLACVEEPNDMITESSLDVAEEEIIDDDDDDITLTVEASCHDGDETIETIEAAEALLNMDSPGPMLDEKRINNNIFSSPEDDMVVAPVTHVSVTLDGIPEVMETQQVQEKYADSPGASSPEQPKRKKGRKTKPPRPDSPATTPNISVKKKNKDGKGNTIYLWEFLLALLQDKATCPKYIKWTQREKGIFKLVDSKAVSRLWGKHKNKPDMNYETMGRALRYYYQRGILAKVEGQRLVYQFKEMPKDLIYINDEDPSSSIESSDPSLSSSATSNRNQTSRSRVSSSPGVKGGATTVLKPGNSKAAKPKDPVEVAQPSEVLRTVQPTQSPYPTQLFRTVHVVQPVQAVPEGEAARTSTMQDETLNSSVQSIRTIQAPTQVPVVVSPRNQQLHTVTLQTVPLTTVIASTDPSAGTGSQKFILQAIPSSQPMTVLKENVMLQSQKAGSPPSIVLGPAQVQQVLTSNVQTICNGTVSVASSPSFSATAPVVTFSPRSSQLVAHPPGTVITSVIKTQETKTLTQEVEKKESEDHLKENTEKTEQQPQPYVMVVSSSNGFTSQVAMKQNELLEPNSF
# Procedure, shortened: as §1
# EHF = molecular target: T5, EHF (Homo sapiens, UniProt Q9NZC4 1-300)
# T5 sequence: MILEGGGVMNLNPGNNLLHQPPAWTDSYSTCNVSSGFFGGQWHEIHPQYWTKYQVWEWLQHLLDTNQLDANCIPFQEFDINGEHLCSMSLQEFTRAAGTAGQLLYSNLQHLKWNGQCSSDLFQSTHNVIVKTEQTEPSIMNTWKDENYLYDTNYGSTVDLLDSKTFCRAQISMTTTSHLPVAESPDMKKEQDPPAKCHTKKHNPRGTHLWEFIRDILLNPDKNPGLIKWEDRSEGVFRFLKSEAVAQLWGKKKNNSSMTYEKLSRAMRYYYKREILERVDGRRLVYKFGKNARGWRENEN
# Procedure, shortened: as §1
# SPI1 = SPI1 (Homo sapiens, UniProt P17947 1-270)
# Procedure, shortened: as §1
# SPIB = SPIB (Homo sapiens, UniProt Q01892 1-262)
# SPIB, sequence (Q01892 whole entry): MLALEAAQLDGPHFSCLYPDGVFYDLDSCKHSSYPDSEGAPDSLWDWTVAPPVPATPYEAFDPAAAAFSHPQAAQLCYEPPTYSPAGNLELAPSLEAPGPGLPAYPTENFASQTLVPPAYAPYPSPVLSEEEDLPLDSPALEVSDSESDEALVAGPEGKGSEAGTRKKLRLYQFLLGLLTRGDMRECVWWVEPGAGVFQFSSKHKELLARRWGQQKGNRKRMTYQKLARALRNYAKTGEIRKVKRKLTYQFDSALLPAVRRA
# Procedure, shortened: as §1
# ELK3 = molecular target: T6, ELK3 (Homo sapiens, UniProt P41970 1-407)
# T6 sequence: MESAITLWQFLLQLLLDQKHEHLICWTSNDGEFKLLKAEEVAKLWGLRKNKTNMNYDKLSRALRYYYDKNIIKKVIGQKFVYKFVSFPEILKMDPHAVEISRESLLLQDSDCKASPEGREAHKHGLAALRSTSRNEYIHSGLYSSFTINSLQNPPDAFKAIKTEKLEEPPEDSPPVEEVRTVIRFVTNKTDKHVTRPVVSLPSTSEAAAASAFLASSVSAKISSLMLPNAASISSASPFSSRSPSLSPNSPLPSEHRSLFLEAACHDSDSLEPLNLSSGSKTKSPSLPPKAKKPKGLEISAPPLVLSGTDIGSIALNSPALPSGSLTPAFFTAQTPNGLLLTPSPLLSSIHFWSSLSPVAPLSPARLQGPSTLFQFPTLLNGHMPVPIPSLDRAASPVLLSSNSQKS
# Procedure, shortened: as §1
Sequence,binding signal (FLI1),binding signal (ELK1),binding signal (GABPA),binding signal (ERG),binding signal (ELF1),binding signal (EHF),binding signal (SPI1),binding signal (SPIB),binding signal (ELK3)
CCTCAC,"1.29 fold enrichment (6-mer frequency, TF over GST control)","1.3 fold enrichment (6-mer frequency, TF over GST control)","1.26 fold enrichment (6-mer frequency, TF over GST control)","1.22 fold enrichment (6-mer frequency, TF over GST control)","1.22 fold enrichment (6-mer frequency, TF over GST control)","1.28 fold enrichment (6-mer frequency, TF over GST control)","1.28 fold enrichment (6-mer frequency, TF over GST control)","1.21 fold enrichment (6-mer frequency, TF over GST control)","1.33 fold enrichment (6-mer frequency, TF over GST control)"
GCCGAT,"1.14 fold enrichment (6-mer frequency, TF over GST control)","1.09 fold enrichment (6-mer frequency, TF over GST control)","1.21 fold enrichment (6-mer frequency, TF over GST control)","1.03 fold enrichment (6-mer frequency, TF over GST control)","1.03 fold enrichment (6-mer frequency, TF over GST control)","1.01 fold enrichment (6-mer frequency, TF over GST control)","1.12 fold enrichment (6-mer frequency, TF over GST control)","1.07 fold enrichment (6-mer frequency, TF over GST control)","1.08 fold enrichment (6-mer frequency, TF over GST control)"
ACAAAC,"1.15 fold enrichment (6-mer frequency, TF over GST control)","1.15 fold enrichment (6-mer frequency, TF over GST control)","1.14 fold enrichment (6-mer frequency, TF over GST control)","1.16 fold enrichment (6-mer frequency, TF over GST control)","1.12 fold enrichment (6-mer frequency, TF over GST control)","1.15 fold enrichment (6-mer frequency, TF over GST control)","1.11 fold enrichment (6-mer frequency, TF over GST control)","1.11 fold enrichment (6-mer frequency, TF over GST control)","1.17 fold enrichment (6-mer frequency, TF over GST control)"
TTGCGG,"1.37 fold enrichment (6-mer frequency, TF over GST control)","1.14 fold enrichment (6-mer frequency, TF over GST control)","1.21 fold enrichment (6-mer frequency, TF over GST control)","1.28 fold enrichment (6-mer frequency, TF over GST control)","1.38 fold enrichment (6-mer frequency, TF over GST control)","1.3 fold enrichment (6-mer frequency, TF over GST control)","1.61 fold enrichment (6-mer frequency, TF over GST control)","1.2 fold enrichment (6-mer frequency, TF over GST control)","1.26 fold enrichment (6-mer frequency, TF over GST control)"
TCAACG,"1.12 fold enrichment (6-mer frequency, TF over GST control)","1.05 fold enrichment (6-mer frequency, TF over GST control)","1.09 fold enrichment (6-mer frequency, TF over GST control)","1.08 fold enrichment (6-mer frequency, TF over GST control)","1.14 fold enrichment (6-mer frequency, TF over GST control)","1.06 fold enrichment (6-mer frequency, TF over GST control)","1 fold enrichment (6-mer frequency, TF over GST control)","1.12 fold enrichment (6-mer frequency, TF over GST control)","1.22 fold enrichment (6-mer frequency, TF over GST control)"
CAGGAT,"1.23 fold enrichment (6-mer frequency, TF over GST control)","1.16 fold enrichment (6-mer frequency, TF over GST control)","1.13 fold enrichment (6-mer frequency, TF over GST control)","1.2 fold enrichment (6-mer frequency, TF over GST control)","1.14 fold enrichment (6-mer frequency, TF over GST control)","1.19 fold enrichment (6-mer frequency, TF over GST control)","1.1 fold enrichment (6-mer frequency, TF over GST control)","1.29 fold enrichment (6-mer frequency, TF over GST control)","1.04 fold enrichment (6-mer frequency, TF over GST control)"
TAGGAA,"1.07 fold enrichment (6-mer frequency, TF over GST control)","1 fold enrichment (6-mer frequency, TF over GST control)","1.04 fold enrichment (6-mer frequency, TF over GST control)","1.17 fold enrichment (6-mer frequency, TF over GST control)","1.03 fold enrichment (6-mer frequency, TF over GST control)","1.25 fold enrichment (6-mer frequency, TF over GST control)","1.23 fold enrichment (6-mer frequency, TF over GST control)","1.28 fold enrichment (6-mer frequency, TF over GST control)","1.03 fold enrichment (6-mer frequency, TF over GST control)"
GTTCCC,"1.36 fold enrichment (6-mer frequency, TF over GST control)","1.27 fold enrichment (6-mer frequency, TF over GST control)","1.33 fold enrichment (6-mer frequency, TF over GST control)","1.25 fold enrichment (6-mer frequency, TF over GST control)","1.28 fold enrichment (6-mer frequency, TF over GST control)","1.28 fold enrichment (6-mer frequency, TF over GST control)","1.71 fold enrichment (6-mer frequency, TF over GST control)","1.37 fold enrichment (6-mer frequency, TF over GST control)","1.23 fold enrichment (6-mer frequency, TF over GST control)"
